Source: PubChem (National Center for Advancing Translational Sciences (NCATS))
HCMV inh – human cytomegalovirus inhibition. activity change, negative = inhibition, % at 57.5 µM. AID 1259415. HFF cells, HCMV-luciferase reporter, 72 h; hits give low values. actives 4.5% (n = 410,000); in the data active means activity change below about -60%; inconclusive means no clear call, values can overlap the other calls; inactive means above about -39%
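Two compound doses tested in HFFs infected with HCMV-luciferase, MOI 1 PFU/cell, 72 h at 37C. Lysate luminescence read with OneGlo; data normalized against buffer-only and 10uM Salinomycin inhibitor controls.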
HCV inhibitor – blocks hepatitis C virus; Huh7.5.1 HCVcc-Cre infection, luciferase reporter, 44 h; Potency, µM (highest dose often 41.8 µM), most hits filed as inhibitors; actives 3.4% (n = 340,000)
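After 44 h co-culture of compound, cells and HCVcc-Cre (~0.5 moi), substrate is added for 15 min at room temperature and luciferase measured over 15 sec. Cells were seeded at 1,000/well and pre-cultured 4 h.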
Pf growth 96h – P. falciparum growth inhibition at 96 hour, primary screen for plastid delayed-death inhibitors | P. falciparum luciferase reporter growth, 96 h | Potency, µM (highest dose often 28.7 µM), actives largely listed as inhibitors | actives 6.9% (n = 320,000)
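P. falciparum expressing integrated firefly luciferase, in erythrocytes at 2% hematocrit, 0.05% parasitemia, incubated with compounds 96 h at 37 C, 5% CO2. Growth inhibition read as loss of luminescence; two-generation exposure targets delayed-death apicoplast inhibitors.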
Pf growth 48h – inhibits P. falciparum growth in the first generation, 48 h; actives 5.9% (n = 310,000); P. falciparum luciferase growth in erythrocytes, 48 h; Potency, µM (doses to about 28.7 µM), actives largely listed as inhibitors; AID 504832
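Luminescence readout; reporter = integrated firefly luciferase in P. falciparum. RBC culture at 2% hematocrit, 0.1% parasitemia final, 37 C/5% CO2; decreased signal taken as growth inhibition.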
Numbers stand for hits; . = inactive; ? = inconclusive; / = no result given; [ ] = dose if it differs, or a comment. Most compounds without a hit are left out; they make up all but 13% or so of the library. Unless noted, the call rests on the fitted dose curve; in most records, active means well fitted inhibition curve with a large enough effect; inconclusive means small, poorly fitted or top-dose-only effect, or another doubt; inactive means no such curve, though single readings can be large or run the other way.

SMILES	HCMV inh	HCV inhibitor	Pf growth 96h	Pf growth 48h
CCOC(=O)C1=C[C@@H](C(C)(C)C)N(S(=O)(=O)c2ccc(C)cc2)[C@H]1c1ccc(C)cc1	-76	/	/	/
Cc1cc(C)cc(NC(=O)c2cc(C)nc3c2c(C)nn3-c2ccccc2)c1	.	/	/	/
COc1ccc(C2C(=O)N(C3CCCCC3)CC(=O)N2CCc2ccc(C)cc2)cc1OC (centres undefined)	.	/	/	/
COC(=O)c1cc2c(cc1NC(=O)c1cnn(-c3ccccc3)c1-n1cccc1)OCO2	.	/	/	/
CCOC(=O)c1sc(NC(=O)c2cc3n(n2)C(C(F)(F)F)CC(c2cccs2)N3)c(C(=O)OCC)c1C (centres undefined)	.	.	?	?
O=C(NCCc1ccc(F)cc1)c1coc(=O)c(Br)c1	-77.7	.	.	.
COc1ccc(OC)c(C2c3[nH]c4ccccc4c3C[C@H]3C(=O)N(CCCOC(C)C)CC(=O)N23)c1 (some centres undefined)	.	.	11.7µM	7.38µM
O=C(NCc1ccco1)C1CCN(S(=O)(=O)c2cccc([N+](=O)[O-])c2)CC1	.	.	.	9.3µM
COCCNC(=O)c1c(N)n(CCC2=CCCCC2)c2nc3ccccc3nc12	.	.	.	/
O=C(NCCCN1CCN(c2ccccc2F)CC1)c1sc2ncccc2c1-n1cccc1	.	/	/	/
Cn1c(Cc2ccccc2)nc2cnc(Nc3cccc(C(F)(F)F)c3)cc21	.	/	/	/
Cc1ccc(S(=O)(=O)N/N=C/c2cccc3c2OCCO3)cc1	.	.	2.1µM	.
Cc1ccc(NC(=O)/C=C/c2ccc(S(=O)(=O)N3CCOCC3)cc2)cc1S(=O)(=O)N(C)C	-74	?	/	/
COc1cc(/C=N/Nc2snc(SC)c2C#N)cc(OC)c1OC	-86	?	/	.
Cc1ccn2c(=O)c(C(=O)NCCCN3CCCCC3C)c(O)nc2c1 (centres undefined)	.	.	?	.
Cn1c2c(c(=O)[nH]c1=O)C(c1ccc(O)cc1)C1=C(N2)c2ccccc2C1=O (centres undefined)	-99	?	.	.
O=C(CCCCl)Nc1nc(-c2ccc3c(c2)OCCO3)cs1	.	.	.	.
COc1ccc(OCCN(C)C(=O)c2cccc(S(=O)(=O)N(C)c3ccccc3)c2)cc1	.	14µM	?	?
C[C@H](CO)N1C[C@H](C)[C@@H](CN(C)C(=O)Cc2ccccc2)OCc2cn(nn2)CCCC1=O	.	/	/	/
COc1ccc(-c2nc3c4cnn(-c5ccccc5F)c4ncn3n2)cc1	.	/	/	/
Cc1csc(NC(=O)CSc2nnnn2C)n1	.	.	9.3µM	.
COc1ccc2[nH]c3c(=O)n(/N=C/c4ccc(OC)c(CN5CCCC5)c4)c(C)nc3c2c1	?	.	?	?
COc1ccc(-n2c(Cc3cccn3C)nnc2SCC(=O)Nc2cccc(F)c2)cc1	.	.	?	8.28µM
CCOc1ccc(N2CC(C(=O)Nc3cccc(S(=O)(=O)N4CCCC4)c3)CC2=O)cc1 (centres undefined)	.	10µM	?	?
CCc1nnc(SCc2nc(-c3ccc(OC)cc3)oc2C)c2cc3sccc3n12	.	/	/	/
SMILES	HCMV inh	HCV inhibitor	Pf growth 96h	Pf growth 48h
O=[N+]([O-])c1cccc(/C=C/c2ccccn2)c1	.	12.6µM	.	.
CCc1ccc(NC(=O)Cn2c(=O)n(-c3cc(OC)c(OC)c(OC)c3)c(=O)c3ccccc32)cc1	.	/	/	/
Cc1ccc(NC(=O)c2cc3c(-c4ccccc4)nn(-c4ccccc4)c3s2)cc1	.	/	/	/
COc1cc(-c2cc3nc(NC4CCCCC4)ccn3n2)cc(OC)c1OC	.	/	/	/
NNC(=O)CSc1cccc2cccnc12	.	.	.	.
CCCCC[C@]12Cc3ccccc3C(O1)c1c(cc(C)oc1=O)O2	/	/	0.67µM	.[5.75 µM]
Nc1c(C(=O)NCc2ccccc2)sc2nc(N3CCOCC3)c3c(c12)CCCC3	.	?	12µM	?
CC(=O)c1c(C)oc2ccc(N(C(=O)Oc3ccccc3)S(=O)(=O)c3ccc(Br)cc3)cc12	.	/	/	/
CC(C)C(=O)Nc1cccc(NC(=S)NC(=O)c2ccc(Cl)cc2)c1	-73	?	.	.
CN(C)c1ccc(-c2cccc(C3CC=CC4C3C(=O)N(Cc3ccccc3)C4c3ccc4ccccc4c3)c2)cc1 (centres undefined)	.	.	?	9.3µM
Cc1ccc(NC(=O)CCc2ccccc2)cc1S(=O)(=O)N1CCOCC1	.	?	/	/
Cc1cc(NC(=O)Nc2nc3c(s2)CCCCCC3)ccc1Br	.	/	/	/
COc1cccc(/C=C2\SC(=S)N(NS(=O)(=O)c3ccccc3)C2=O)c1OC	.	.	.	.
COc1ccc(Cn2c(O)c(C=Nc3ccc(C)cc3)c3ccccc3c2=O)cc1	.	.	.	.
COc1ccc(C(=O)N=c2sc3c(C)ccc(OC)c3n2C)cc1OC	.	16µM	.	.
Cc1ccc(/C=C2\SC(=S)N(CCC(=O)N3CCOCC3)C2=O)cc1	?	.	?	?
Cc1csc2nc(-c3ccc(NS(=O)(=O)c4cccc(F)c4)cc3)cn12	.	/	/	/
COc1cccc(C(=O)OC(C)CN2CCCC2)c1 (centres undefined)	.	.	4.1µM	.
CC1=C(C(=O)OCC2CCCO2)C(c2ccc(C)o2)C2=C(CC(c3ccc(F)cc3)CC2=O)N1 (centres undefined)	/	8.91µM	.	?
CCC(C)NC(=O)c1nn(-c2ccc(C)cc2)nc1CO (centres undefined)	.	/	/	/
CCOC(=O)N1CCN(C(=O)c2ccc(N(C)S(=O)(=O)c3ccc(C)cc3)cc2)CC1	.	14µM	.	?
CCc1cccc(-n2c(=O)c3cccnc3n2CC(=O)Nc2ccccc2C(=O)OC)c1	.	/	/	/
O=S(=O)(c1ccc(Cl)cc1)N1CCN(S(=O)(=O)N2CCCCCC2)CC1	.	.	?	.
CC(CC(=O)Nc1ccc(F)cc1)S(=O)(=O)c1cc2c3c(c1)CCN3C(=O)CC2 (centres undefined)	.	/	/	/
Cc1ccc(/C=N/NC(=O)c2c(C)nc3ccc(Cl)cn23)cc1	.	/	/	/
SMILES	HCMV inh	HCV inhibitor	Pf growth 96h	Pf growth 48h
CCn1cnc2c(Nc3cc(F)cc(F)c3)nc(C#N)nc21	.	/	0.29µM	0.83µM
CCC1=C(OC(=O)N(CC)CC)N2C(=O)OC(=NCCc3c[nH]c4ccccc34)[C@]2(C)[C@H]2C1=CC[C@H]1C(=O)N(C)C(=O)[C@H]12	.	.	?	10µM
CC1CCN(S(=O)(=O)c2ccc3[nH]c(=O)cc(C(=O)O)c3c2)CC1	.	.	2.9µM	.
CCOC(=O)c1c(C)[nH]c(C(=O)OCC(=O)Nc2cc(C)ccc2OC)c1C	.	.	5.9µM	.
Cc1ccccc1C(=O)Nc1nnc(S(=O)(=O)N2CCc3ccccc32)s1	.	/	/	/
COc1cc(O)c(C(CCN2CCOCC2)c2ccc3c(c2)OCO3)c(OC)c1 (centres undefined)	.	.[8.37 µM]	2.3µM	1.7µM
CC(C)CC(=O)NCC1(N(C)C)CCCCC1	.	/	/	/
CCOc1ccc(C(=O)NCC(=O)NCC(c2ccco2)N2CCCCC2)cc1OCC (centres undefined)	.	.	.	?
